# Source: PubChem BioAssay AID1159580 (chemical genetic matrix, 2015)
# “And” between values parts separate entries of the source, which are not always exact repeats. Identical values can stand only once. Hit rate of the full screen: of about 5,500 compounds, about 2,000 (36%) were called active. Not shown: some 18% with an inconclusive outcome. This is one part of the list. Values without a mark were called inactive. Rule as the data show it: active = normalized growth mostly below about 0.91 (no sharp cut-off); inconclusive = no clear call, values can overlap the other calls; inactive = mostly above about 0.92.
# Test: chemical genetic growth profiling, strain panel (AID 1159580);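 also: tested at 20 µM; growth read once vehicle control cultures reached saturation at 30 °C; 1 = growth at the plate median or of vehicle wells; lower values mean less growth of the strain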
# Conditions: S. cerevisiae deletion strains, growth OD
smiles,measurement,setting,value
CC(=O)OC1CCC23CC1(C)CCC2C(C)(C)CC3OC(C)=O (stereo unspecified),normalized growth,"locus YAL021C, strain ccr4, active compounds read low",1.04
same,normalized growth,"locus YAL026C, strain drs2, active compounds read low",1.02
same,normalized growth,"locus YAL030W, strain snc1, active compounds read low",0.996
same,normalized growth,"locus YBL061C, strain skt5, active compounds read low",1.01
same,normalized growth,"locus YBR009C, strain hhf1, active compounds read low",1.01
same,normalized growth,"locus YBR021W, strain FUR4, active compounds read low",1.01
same,normalized growth,"locus YBR023C, strain chs3, active compounds read low",0.981
same,normalized growth,"locus YBR171W, strain sec66, active compounds read low",0.999
same,normalized growth,"locus YBR229C, strain ROT2, active compounds read low",0.988
same,normalized growth,"locus YBR231C, strain swc5, active compounds read low",1.02
same,normalized growth,"locus YBR279W, strain paf1, active compounds read low",1.04
same,normalized growth,"locus YCL011C, strain gbp2, active compounds read low",0.995
same,normalized growth,"locus YCL016C, strain dcc1, active compounds read low",0.978
same,normalized growth,"locus YCL029C, strain bik1, active compounds read low",1.01
same,normalized growth,"locus YCL061C, strain MRC1, active compounds read low",1.01
same,normalized growth,"locus YCL069W, strain vba3, active compounds read low",0.991
same,normalized growth,"locus YCR088W, strain abp1, active compounds read low",0.992
same,normalized growth,"locus YDL005C, strain med2, active compounds read low",0.994
same,normalized growth,"locus YDL035C, strain GPR1, active compounds read low",1.01
same,normalized growth,"locus YDL040C, strain nat1, active compounds read low",0.999
same,normalized growth,"locus YDL074C, strain BRE1, active compounds read low",1.01
same,normalized growth,"locus YDL101C, strain DUN1, active compounds read low",1.04
same,normalized growth,"locus YDL134C, strain PPH21, active compounds read low",1.02
same,normalized growth,"locus YDL185W, strain tfp1, active compounds read low",1.03
same,normalized growth,"locus YDL192W, strain arf1, active compounds read low",0.974
same,normalized growth,"locus YDR001C, strain nth1, active compounds read low",0.984
same,normalized growth,"locus YDR069C, strain doa4, active compounds read low",1.01
same,normalized growth,"locus YDR101C, strain arx1, active compounds read low",0.98
same,normalized growth,"locus YDR137W, strain rgp1, active compounds read low",0.882
same,normalized growth,"locus YDR159W, strain sac3, active compounds read low",1.03
same,normalized growth,"locus YDR162C, strain NBP2, active compounds read low",0.95
same,normalized growth,"locus YDR195W, strain ref2",1.03
same,normalized growth,"locus YDR297W, strain sur2, active compounds read low",1.01
same,normalized growth,"locus YDR318W, strain mcm21, active compounds read low",1
same,normalized growth,"locus YDR334W, strain swr1, active compounds read low",1.01
same,normalized growth,"locus YDR335W, strain msn5, active compounds read low",1
same,normalized growth,"locus YDR388W, active compounds read low",0.989
same,normalized growth,"locus YDR392W, strain spt3, active compounds read low",0.528 (active)
same,normalized growth,"locus YDR502C, strain sam2, active compounds read low",1.01
same,normalized growth,"locus YEL003W, strain gim4, active compounds read low",1.03
same,normalized growth,"locus YEL037C, strain rad23, active compounds read low",1.01
same,normalized growth,"locus YEL061C, strain CIN8 (second series), active compounds read low",1
same,normalized growth,"locus YER015W, strain faa2, active compounds read low",1.02
same,normalized growth,"locus YER016W, strain bim1, active compounds read low",1
same,normalized growth,"locus YER110C, active compounds read low",1.03
same,normalized growth,"locus YER111C, strain swi4, active compounds read low",1.01
same,normalized growth,"locus YER155C, strain BEM2 (second series), active compounds read low",0.99
same,normalized growth,"locus YER155C, strain BEM2, active compounds read low",1.02
same,normalized growth,"locus YER167W, strain BCK2, active compounds read low",0.997
same,normalized growth,"locus YFR010W, strain ubp6, active compounds read low",1.05
same,normalized growth,"locus YGL078C, strain dbp3, active compounds read low",1
same,normalized growth,"locus YGL086W, strain mad1, active compounds read low",0.959
same,normalized growth,"locus YGL167C, strain pmr1, active compounds read low",0.993
same,normalized growth,"locus YGL173C, strain kem1, active compounds read low",1.03
same,normalized growth,"locus YGL227W, strain vid30, active compounds read low",1.01
same,normalized growth,"locus YGL240W, strain doc1, active compounds read low",1.01
same,normalized growth,"locus YGL248W, strain PDE1, active compounds read low",1.04
same,normalized growth,"locus YGL253W, strain hxk2, active compounds read low",1.02
same,normalized growth,"locus YGR078C, strain PAC10, active compounds read low",0.987
same,normalized growth,"locus YGR135W, strain pre9, active compounds read low",1.02
same,normalized growth,"locus YGR252W, strain gcn5, active compounds read low",1.1
same,normalized growth,"locus YHR013C, strain ard1, active compounds read low",1.01
same,normalized growth,"locus YHR027C, strain rpn1, active compounds read low",1
same,normalized growth,"locus YHR030C, strain SLT2, active compounds read low",1.01
same,normalized growth,"locus YHR079C, strain IRE1 (second series), active compounds read low",0.995
same,normalized growth,"locus YHR079C, strain IRE1, active compounds read low",1.01
same,normalized growth,"locus YHR094C, strain hxt1, active compounds read low",0.998
same,normalized growth,"locus YHR129C, strain ARP1, active compounds read low",1
same,normalized growth,"locus YHR142W, strain chs7, active compounds read low",0.963
same,normalized growth,"locus YHR200W, strain rpn10, active compounds read low",0.995
same,normalized growth,"locus YIL066C, strain RNR3, active compounds read low",0.997
same,normalized growth,"locus YIL073C, strain SPO22, active compounds read low",0.995
same,normalized growth,"locus YIL125W, strain kgd1, active compounds read low",0.998
same,normalized growth,"locus YIR030C, strain dcg1, active compounds read low",0.988
same,normalized growth,"locus YJL092W, strain hpr5, active compounds read low",1.01
same,normalized growth,"locus YJL095W, strain BCK1 (second series), active compounds read low",1.01
same,normalized growth,"locus YJL095W, strain BCK1, active compounds read low",0.969 and 1.04
same,normalized growth,"locus YJL115W, strain asf1, active compounds read low",1.01
same,normalized growth,"locus YJL129C, strain trk1, active compounds read low",0.881
same,normalized growth,"locus YJL134W, strain LCB3, active compounds read low",0.998
same,normalized growth,"locus YJL154C, strain vps35, active compounds read low",1
same,normalized growth,"locus YJL164C, strain tpk1, active compounds read low",1.02
same,normalized growth,"locus YJL166W, strain qcr8, active compounds read low",0.993
same,normalized growth,"locus YJL168C, strain set2, active compounds read low",0.985
same,normalized growth,"locus YJL187C, strain SWE1 (second series), active compounds read low",1.07
same,normalized growth,"locus YJR043C, strain POL32, active compounds read low",1.04
same,normalized growth,"locus YJR066W, strain TOR1, active compounds read low",0.98
same,normalized growth,"locus YJR075W, strain HOC1, active compounds read low",0.999
same,normalized growth,"locus YKL009W, strain mrt4, active compounds read low",0.992
same,normalized growth,"locus YKL068W, active compounds read low",0.972
same,normalized growth,"locus YKL085W, strain MDH1 (second series), active compounds read low",0.967
same,normalized growth,"locus YKL085W, strain MDH1, active compounds read low",0.967
same,normalized growth,"locus YKL160W, strain elf1, active compounds read low",1
same,normalized growth,"locus YKR001C, strain vps1, active compounds read low",1.01
same,normalized growth,"locus YKR026C, strain gcn3, active compounds read low",0.991
same,normalized growth,"locus YKR091W, strain srl3, active compounds read low",0.981
same,normalized growth,"locus YLL001W, strain dnm1, active compounds read low",0.995
same,normalized growth,"locus YLL026W, active compounds read low",1
same,normalized growth,"locus YLL041C, strain sdh2, active compounds read low",0.994
same,normalized growth,"locus YLR027C, strain aat2, active compounds read low",1.01
same,normalized growth,"locus YLR039C, strain RIC1, active compounds read low",0.968
same,normalized growth,"locus YLR058C, strain SHM2, active compounds read low",1.05
same,normalized growth,"locus YLR102C, strain apc9, active compounds read low",1.01
same,normalized growth,"locus YLR113W, strain HOG1, active compounds read low",1
same,normalized growth,"locus YLR221C, strain rsa3, active compounds read low",1.01
same,normalized growth,"locus YLR258W, strain gsy2, active compounds read low",1.01
same,normalized growth,"locus YLR262C, strain YPT6 (second series), active compounds read low",0.961
same,normalized growth,"locus YLR262C, strain YPT6, active compounds read low",0.929
same,normalized growth,"locus YLR268W, strain sec22, active compounds read low",0.997
same,normalized growth,"locus YLR320W, strain mms22, active compounds read low",0.959
same,normalized growth,"locus YLR342W, strain FKS1 (second series), active compounds read low",1
same,normalized growth,"locus YLR342W, strain FKS1, active compounds read low",0.988
same,normalized growth,"locus YLR357W, strain rsc2, active compounds read low",1.07
same,normalized growth,"locus YLR370C, strain arc18, active compounds read low",1.04
same,normalized growth,"locus YLR371W, strain rom2, active compounds read low",0.959
same,normalized growth,"locus YLR384C, strain iki3, active compounds read low",0.997
same,normalized growth,"locus YLR418C, strain cdc73, active compounds read low",0.904
same,normalized growth,"locus YML016C, strain PPZ1, active compounds read low",1.02
same,normalized growth,"locus YML032C, strain rad52, active compounds read low",1.01
same,normalized growth,"locus YML120C, strain ndi1, active compounds read low",0.965
same,normalized growth,"locus YML124C, strain tub3, active compounds read low",0.99
same,normalized growth,"locus YMR058W, strain fet3, active compounds read low",1.03
same,normalized growth,"locus YMR078C, strain ctf18, active compounds read low",0.991
same,normalized growth,"locus YMR125W, strain sto1, active compounds read low",1
same,normalized growth,"locus YMR129W, active compounds read low",1
same,normalized growth,"locus YMR205C, strain PFK2, active compounds read low",0.924
same,normalized growth,"locus YMR223W, strain ubp8, active compounds read low",1
same,normalized growth,"locus YMR231W, strain pep5, active compounds read low",1.02
same,normalized growth,"locus YMR307W, strain GAS1, active compounds read low",0.976
same,normalized growth,"locus YNL067W, strain RPL9B, active compounds read low",1.01
same,normalized growth,"locus YNL071W, strain lat1, active compounds read low",0.836 (active)
same,normalized growth,"locus YNL153C, strain GIM3, active compounds read low",1.03
same,normalized growth,"locus YNL183C, strain NPR1, active compounds read low",0.974
same,normalized growth,"locus YNL209W, strain ssb2, active compounds read low",1.01
same,normalized growth,"locus YNL233W, strain BNI4, active compounds read low",1.01
same,normalized growth,"locus YNL248C, strain rpa49, active compounds read low",1.04
same,normalized growth,"locus YNL250W, strain rad50, active compounds read low",1.03
same,normalized growth,"locus YNL271C, strain bni1, active compounds read low",0.996
same,normalized growth,"locus YNL298W, strain CLA4, active compounds read low",1
same,normalized growth,"locus YNL307C, strain MCK1, active compounds read low",0.943
same,normalized growth,"locus YNL322C, strain KRE1 (second series), active compounds read low",1.01
same,normalized growth,"locus YNL322C, strain KRE1, active compounds read low",1
same,normalized growth,"locus YNR049C, strain mso1, active compounds read low",0.984
same,normalized growth,"locus YNR052C, strain pop2, active compounds read low",1.01
same,normalized growth,"locus YOL012C, strain htz1",0.724
same,normalized growth,"locus YOL147C, strain pex11, active compounds read low",1
same,normalized growth,"locus YOR001W, strain rrp6, active compounds read low",1.04
same,normalized growth,"locus YOR061W, strain CKA2, active compounds read low",1.03
same,normalized growth,"locus YOR069W, strain VPS5, active compounds read low",1.01
same,normalized growth,"locus YOR070C, strain gyp1, active compounds read low",1.01
same,normalized growth,"locus YOR080W, strain dia2, active compounds read low",1.02
same,normalized growth,"locus YOR083W, strain WHI5, active compounds read low",1.02
same,normalized growth,"locus YOR106W, strain vam3, active compounds read low",1.01
same,normalized growth,"locus YOR136W, strain idh2, active compounds read low",1.02
same,normalized growth,"locus YOR144C, strain elg1, active compounds read low",0.993
same,normalized growth,"locus YOR184W, strain ser1, active compounds read low",0.852 (active)
same,normalized growth,"locus YOR231W, strain MKK1, active compounds read low",1.04
same,normalized growth,"locus YOR265W, strain rbl2, active compounds read low",1.02
same,normalized growth,"locus YOR270C, strain vph1, active compounds read low",0.851
same,normalized growth,"locus YOR290C, strain snf2, active compounds read low",0.977
same,normalized growth,"locus YOR316C, strain cot1, active compounds read low",1
same,normalized growth,"locus YPL051W, strain arl3, active compounds read low",0.994
same,normalized growth,"locus YPL078C, strain atp4, active compounds read low",0.941
same,normalized growth,"locus YPL106C, strain sse1, active compounds read low",1.07
same,normalized growth,"locus YPL240C, strain hsp82, active compounds read low",0.999
same,normalized growth,"locus YPL256C, strain CLN2, active compounds read low",1.02
same,normalized growth,"locus YPR119W, strain clb2, active compounds read low",0.988
same,normalized growth,"locus YPR141C, strain kar3, active compounds read low",0.971
same,normalized growth,"locus YPR163C, strain tif3, active compounds read low",0.991
same,normalized growth,"locus YPR167C, strain met16, active compounds read low",0.994
same,normalized growth,"strain wtn01, active compounds read low",0.985
